This is an account of results in PubChem BioAssay (Tox21).

Values joined by “and” are separate entries in the source; they are usually repeats but may differ in a detail not shown here. Identical values can stand only once. Records with an inconclusive call do not appear. Where a structure was tested more than once in an assay, its records may differ in their call. Active and inactive are the calls of the source. Unless noted, the call rests on the fitted dose curve.

A short description of test [1]: Nuclear factor erythroid 2-related factor 2/antioxidant responsive element (Nrf2/ARE) small molecule agonists: qHTS cell viability counter screen in human keratinocytes (AID 1919968; active means well fitted curve in the direction sought with a large enough effect in the repeat runs; an effect the other way counts as inactive or inconclusive; further: nearly all actives have a fitted effect of over 55% in size; further: potency means the concentration at half of the fitted maximal effect). Summed up: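 Parallel cytotoxicity read: KeratinoSens HaCaT cells, compound treatment 23 h, viability by CellTiter-Fluor fluorescence 1 h post-reagent.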
In general terms: qHTS replaces the single test concentration by a dilution series.

Test [2] in a line: Nuclear factor erythroid 2-related factor 2/antioxidant responsive element (Nrf2/ARE) small molecule agonists: luciferase reporter gene qHTS assay in human keratinocytes (AID 1919969). Further: nearly all actives have a fitted effect of over 35% in size. Further: potency means the concentration at half of the fitted maximal effect. Background: In a reporter assay the amount or activity of a reporter protein is the signal.
The target in test [3] is Gonadotropin-releasing hormone receptor (Homo sapiens) (UniProt P30968). The test can be described thus: Human gonadotropin-releasing hormone receptor (GnRHR) small molecule agonists, calcium flux assay in GnRHR-HEK293 cells (AID 1920063). Further: nearly all actives have a fitted effect of over 35% in size. Further: potency means the concentration at half of the fitted maximal effect. Summed up: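 Calcium flux, agonist mode, human GnRHR stably integrated in HEK293; dye 1 h at 37 C before compound; Ex/Em=480/540 kinetic read, 3 min; 15 concentrations, triplicate.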
Sequence of Gonadotropin-releasing hormone receptor (Homo sapiens) (P30968 whole entry, looked up): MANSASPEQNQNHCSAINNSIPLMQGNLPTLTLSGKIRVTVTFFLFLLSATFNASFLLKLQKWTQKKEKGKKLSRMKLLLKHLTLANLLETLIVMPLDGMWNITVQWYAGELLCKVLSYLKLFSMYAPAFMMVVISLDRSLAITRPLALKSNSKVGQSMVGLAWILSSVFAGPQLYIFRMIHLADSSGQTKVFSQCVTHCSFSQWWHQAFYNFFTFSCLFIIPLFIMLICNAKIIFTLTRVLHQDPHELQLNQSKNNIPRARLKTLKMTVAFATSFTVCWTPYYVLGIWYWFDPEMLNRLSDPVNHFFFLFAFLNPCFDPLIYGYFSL
(Calcium assays in cells follow changes in intracellular calcium, usually with a dye or a luminescent sensor.)

For test [4], the target named is KiSS-1 receptor (Homo sapiens) (UniProt Q969F8). The test can be described thus: Human kisspeptin (KISS1R) small molecule agonists, calcium flux assay in KISS1R-HEK293 cells (AID 1920064; active means well fitted curve in the direction sought with a large enough effect in the repeat runs; an effect the other way counts as inactive or inconclusive). Summed up:
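Triplicate 15-concentration series were applied to dye-loaded human KISS1R HEK293 cells, and agonist-evoked calcium fluorescence was captured for 3 min.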

Test [5] in a line: p53 small molecule agonists, cell-based qHTS assay with rat liver microsomes (AID 1963578). Summed up: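 With rat liver microsomes and NADPH present (0.5 mg/mL final each), p53RE-bla cells are treated with compound for 16 h at 37 C. LiveBLAzer detection mixture is then applied for 2 h at room temperature in the dark.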
Test [6] in a line: p53 small molecule agonists, cell-based qHTS assay with rat liver microsomes: qHTS cell viability counter screen (AID 1963580). Further: nearly all actives have a fitted effect of over 45% in size. Further: potency means the concentration at half of the fitted maximal effect. Summed up: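 Cytotoxicity counter screen: intracellular ATP read by CellTiter-Glo luminescence in the p53 reporter wells. HCT-116 p53RE-bla cells were treated for 16 h at 37 C alongside rat liver microsomes and NADPH, each 0.5 mg/mL final.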
Test [7] can be described thus: p53 small molecule agonists, cell-based qHTS assay: qHTS cell viability counter screen (AID 1963581). Further: nearly all actives have a fitted effect of over 45% in size. Further: potency means the concentration at half of the fitted maximal effect. Summed up:
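Multiplexed with the reporter read, a CellTiter-Glo step (30 min, room temperature) gauges ATP-based viability of HCT-116 p53RE-bla cells after 16 h compound incubation at 37 C.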

Test [8] deals with 5-hydroxytryptamine receptor 2A (Homo sapiens) (UniProt P28223). The test can be described thus: 5-hydroxytryptamine receptor 2A (HTR2A) small molecule antagonists, cell-based qHTS assay (AID 1963586). Further: nearly all actives have a fitted effect of over 45% in size. Summed up: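 CHO cells stably expressing human HTR2A were plated for 18 h at 37 C, then loaded with calcium dye for 1 h. Compounds were preincubated 5 min at room temperature before DOI (4 nM solution) was added. Kinetic fluorescence was read for 3 min.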
Sequence of 5-hydroxytryptamine receptor 2A (Homo sapiens) (P28223 whole entry, looked up): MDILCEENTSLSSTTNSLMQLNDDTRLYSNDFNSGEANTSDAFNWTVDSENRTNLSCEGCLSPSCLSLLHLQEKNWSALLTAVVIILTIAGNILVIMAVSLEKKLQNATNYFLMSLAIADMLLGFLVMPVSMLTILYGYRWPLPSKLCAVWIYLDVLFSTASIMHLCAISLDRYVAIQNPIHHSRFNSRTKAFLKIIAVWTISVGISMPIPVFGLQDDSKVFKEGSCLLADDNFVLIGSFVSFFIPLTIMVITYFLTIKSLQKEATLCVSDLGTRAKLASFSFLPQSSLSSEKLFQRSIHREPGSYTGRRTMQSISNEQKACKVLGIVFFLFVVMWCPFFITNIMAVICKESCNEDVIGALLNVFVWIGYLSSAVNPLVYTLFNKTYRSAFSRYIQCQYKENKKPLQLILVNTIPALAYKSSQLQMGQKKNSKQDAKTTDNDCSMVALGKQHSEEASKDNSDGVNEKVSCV

The target is the same in test [9]. Nature of the test: 5-hydroxytryptamine receptor 2A (HTR2A) small molecule agonists, cell-based qHTS assay (AID 1963587). Further: nearly all actives have a fitted effect of over 30% in size. Further: potency means the concentration at half of the fitted maximal effect. The method, boiled down: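 Kinetic calcium-flux fluorescence (2 min, 1 sec intervals) after compound addition in agonist mode. HTR2A-CHO cells were cultured 18 h, then dye-loaded 1 h at 37 C.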
Test [10] has as its target Muscarinic acetylcholine receptor M1 (Homo sapiens) (UniProt P11229). Nature of the test: Cholinergic receptor muscarinic 1 (CHRM1) small molecule antagonists, cell-based qHTS assay (AID 1963588). Further: nearly all actives have a fitted effect of over 40% in size. Summed up: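 Compounds were tested at 15 concentrations in three independent runs. Dye-loaded CHRM1-CHO cells were exposed 5 min at room temperature before stimulation by acetylcholine added at 50nM. Intracellular calcium was read kinetically on FDSS for 3 min.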

The target in test [11] is D(2) dopamine receptor (Homo sapiens) (UniProt P14416). Nature of the test: Dopamine D2 receptor (DRD2) small molecule agonists, cell-based qHTS assay (AID 1963594). Further: nearly all actives have a fitted effect of over 35% in size. The method, boiled down: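 cAMP accumulation in DRD2-HEK293 cells measured by HTRF after 1 h detection; compounds added 10 min before NKH477 (200nM […]) forskolin-analogue stimulation, 30 min at room temperature, with Ro20-1724 present at 0.1 mM final.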
Sequence of D(2) dopamine receptor (Homo sapiens) (P14416 whole entry, looked up): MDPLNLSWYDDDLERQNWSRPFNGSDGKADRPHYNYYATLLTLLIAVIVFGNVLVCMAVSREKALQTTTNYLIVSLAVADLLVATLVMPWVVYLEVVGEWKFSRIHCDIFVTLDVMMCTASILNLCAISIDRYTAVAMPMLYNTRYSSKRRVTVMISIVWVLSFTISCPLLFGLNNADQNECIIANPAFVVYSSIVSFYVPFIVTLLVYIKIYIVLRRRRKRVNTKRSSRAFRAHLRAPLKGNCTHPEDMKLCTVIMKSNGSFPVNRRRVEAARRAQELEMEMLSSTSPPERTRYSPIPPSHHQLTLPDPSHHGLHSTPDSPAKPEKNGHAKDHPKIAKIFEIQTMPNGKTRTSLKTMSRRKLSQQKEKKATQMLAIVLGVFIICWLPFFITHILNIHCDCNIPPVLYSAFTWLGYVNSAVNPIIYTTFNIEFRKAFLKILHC

Test [12] shares this target. The test can be described thus: Dopamine D2 receptor (DRD2) small molecule antagonists, cell-based qHTS assay (AID 1963595; active means well fitted inhibition curve with a large enough effect in the signal ratio in the repeat runs, with a control signal flat; the % refers to the signal ratio; further: potency means the concentration at half of the fitted maximal effect). Summed up: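 DRD2-HEK293; 0.1 mM Ro20-1724; cpd 10 min RT; NKH477 200 nM + quinpirole 12 nM, 30 min RT; HTRF cAMP (cAMP-d2/anti-cAMP cryptate), 665/620 nm ratio after 1 h.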
Test [13] is described as follows: G protein-coupled receptor (GPCR) small molecule agonists, calcium flux assay: HEK293 wild type cell line counter screen (AID 1920065). The method, boiled down:
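Non-specific calcium responders were flagged by adding DMSO-dissolved compounds to dye-loaded cells and reading 480/540 nm fluorescence each second for 3 min; ATP served as positive control.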

Test [14] in a line: p53 small molecule agonists, cell-based qHTS assay with human liver microsomes: qHTS cell viability counter screen (AID 1963579). Further: nearly all actives have a fitted effect of over 45% in size. The method, boiled down:
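In this multiplexed counter screen, the reporter plates were subsequently treated with CellTiter-Glo so that cell viability, reflected by luminescence, could be recorded for p53RE-bla cells dosed 16 h with compounds under microsomal activation (HLM and NADPH).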

Test [15] is described as follows: p53 small molecule agonists, cell-based qHTS assay (AID 1963582; active means well fitted activation curve with a large enough effect in the signal ratio in the repeat runs, not every such curve was filed as active; the % refers to the signal ratio). Summed up: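 Beta-lactamase reporter cells (p53RE-bla) treated with compounds for 16 h at 37 C; FRET substrate, 2 h, room temperature; fluorescence intensity.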
In test [16] the target is Muscarinic acetylcholine receptor M1 (Homo sapiens) (UniProt P11229). Nature of the test: Cholinergic receptor muscarinic 1 (CHRM1) small molecule agonists, cell-based qHTS assay (AID 1963589). Further: nearly all actives have a fitted effect of over 35% in size. Summed up:
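qHTS, 15-point titration, 3 independent runs: compounds pin-transferred onto dye-loaded CHRM1-CHO cells (human M1), calcium fluorescence followed every second to detect agonism.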

Test [17] is described as follows: cAMP Responsive Elements (CRE) small molecule agonists, cell-based qHTS assay (AID 1963590). The method, boiled down: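 Quantitative HTS for CRE agonists: HEK 293T CRE-bla cells, overnight plating, 3 h compound incubation at 37 C/5% CO2, then 2 h room-temperature LiveBLAzer B/G FRET substrate loading.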
Test [18] can be described thus: cAMP Responsive Elements (CRE) small molecule antagonists, cell-based qHTS assay (AID 1963591; active means well fitted inhibition curve with a large enough effect in the signal ratio in the repeat runs, not every such curve was filed as active; the % refers to the signal ratio). Summed up: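 Fluorescence intensity from cleaved LiveBLAzer B/G substrate (2 h, room temperature) quantified CRE-bla activity in HEK 293T cells exposed 3 h to compound with 0.25 uM final NKH477.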
Test [19] concerns the target Beta-2 adrenergic receptor (Homo sapiens) (UniProt P07550). Nature of the test: Adrenergic beta2 receptor (ADRB2) small molecule antagonists, cell-based qHTS assay (AID 1963592). Further: series mostly up to about 92 µM; nearly all actives have a fitted effect of over 50% in size. Summed up: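 Assay format: CHO-ADRB2 cells, 18-20hr seeding at 37C/5% CO2, then compound plus 1nM isoproterenol agonist mix for 0.5hr RT. Homogeneous time-resolved fluorescence cAMP detection after 1hr, expressed as 665/615 nm ratio.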

For test [20] the target is unchanged. Nature of the test: Adrenergic beta2 receptor (ADRB2) small molecule agonists, cell-based qHTS assay (AID 1963593).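 Further: CHO cells stably overexpressing human ADRB2.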 The method, boiled down: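 CHO cells stably over-expressing ADRB2 were plated overnight at 37C, then dosed with compounds plus a stimulation mix containing 100uM IBMX and 25uM Ro-20-1724 for 0.5hr at room temperature. cAMP was measured by HTRF competition, 1hr.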
On the % scale 0 is the no-effect control and ±100 the full control effect.

Sequence of Muscarinic acetylcholine receptor M1 (Homo sapiens) (P11229 whole entry, looked up): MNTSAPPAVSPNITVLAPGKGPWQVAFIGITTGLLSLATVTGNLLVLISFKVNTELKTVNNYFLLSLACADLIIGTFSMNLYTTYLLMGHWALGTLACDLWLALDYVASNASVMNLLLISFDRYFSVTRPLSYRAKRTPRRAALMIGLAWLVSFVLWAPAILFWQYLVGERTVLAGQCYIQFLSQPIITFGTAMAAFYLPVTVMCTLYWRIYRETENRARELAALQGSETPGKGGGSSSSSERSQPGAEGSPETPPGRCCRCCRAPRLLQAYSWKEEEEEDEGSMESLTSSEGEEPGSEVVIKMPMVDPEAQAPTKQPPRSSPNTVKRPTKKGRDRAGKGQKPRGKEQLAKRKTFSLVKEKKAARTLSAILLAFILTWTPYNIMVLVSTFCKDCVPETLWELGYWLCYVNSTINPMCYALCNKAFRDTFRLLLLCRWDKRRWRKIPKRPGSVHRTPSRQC
Sequence of KiSS-1 receptor (Homo sapiens) (Q969F8 whole entry, looked up): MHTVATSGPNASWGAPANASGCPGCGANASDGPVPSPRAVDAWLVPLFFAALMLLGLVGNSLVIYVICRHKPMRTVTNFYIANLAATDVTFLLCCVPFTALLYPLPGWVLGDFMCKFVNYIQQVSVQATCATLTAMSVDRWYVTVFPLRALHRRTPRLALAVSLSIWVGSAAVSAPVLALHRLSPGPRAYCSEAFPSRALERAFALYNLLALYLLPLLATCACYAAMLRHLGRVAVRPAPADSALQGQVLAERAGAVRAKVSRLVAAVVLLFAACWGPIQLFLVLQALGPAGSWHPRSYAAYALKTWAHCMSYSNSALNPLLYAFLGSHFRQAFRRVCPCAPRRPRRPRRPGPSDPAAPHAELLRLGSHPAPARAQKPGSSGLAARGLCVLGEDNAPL
Sequence of Beta-2 adrenergic receptor (Homo sapiens) (P07550 whole entry, looked up): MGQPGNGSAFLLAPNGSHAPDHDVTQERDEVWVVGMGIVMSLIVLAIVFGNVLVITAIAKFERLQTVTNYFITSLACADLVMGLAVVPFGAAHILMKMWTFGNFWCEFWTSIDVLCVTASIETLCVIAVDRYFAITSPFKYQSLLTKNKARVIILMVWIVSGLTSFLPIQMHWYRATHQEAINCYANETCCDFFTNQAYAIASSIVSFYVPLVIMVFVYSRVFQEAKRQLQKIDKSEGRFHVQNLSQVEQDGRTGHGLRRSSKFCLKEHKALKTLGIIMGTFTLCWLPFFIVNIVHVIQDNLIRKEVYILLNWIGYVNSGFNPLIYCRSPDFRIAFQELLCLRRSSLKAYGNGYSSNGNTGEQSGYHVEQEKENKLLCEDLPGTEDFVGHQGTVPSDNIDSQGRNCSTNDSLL

For the compound `N#CSCSC#N`, the Potency was 14 µM (active) and 21.5 µM (active) in [1]; 15.2 µM (active) in test [2]; 39.8 µM (active) in [3]; 37.2 µM (active) in test [6]; 46.8 µM (active) in test [7]; 50.1 µM (active) and 48.5 µM (active) in test [9]. Moreover, the Potency in [12] is 27.9 µM (active) and 27 µM (active). Besides, the Potency entry in test [4], in [5], in [8], in [10] and in [11] was “inactive” throughout.
Regarding `N#Cc1ccccc1N`, the Potency result in [1], in [2], in test [3], in test [13], in test [5] and in test [14] was “inactive” in each case. Moreover, the Potency result in [6], in [7], in test [15], in test [8], in [9] and in test [10] was “inactive” each time. Moreover, the Potency entry in [16], in test [17], in test [18], in [19], in test [20] and in [11] was “inactive” in each case. For the same compound, in test [12], the Potency entry is “inactive”.
`C=CC1(C)OC(=O)N(c2cc(Cl)cc(Cl)c2)C1=O` (configuration not stated): the Potency entry in [1], in test [3], in test [4], in test [5], in [6] and in test [7] was “inactive” in each case. The Potency entry in test [15], in test [9], in test [10], in test [16], in [17] and in test [18] was “inactive” throughout. Besides, the Potency result in test [20], in test [11] and in test [12] was “inactive” in each case. The Potency in test [2] was 68.2 µM (active) and inactive.
In the case of `CNC(=O)Oc1c(C(C)(C)C)cc(C)cc1C(C)(C)C`, the Potency entry in [1], in [3], in [4], in test [5], in test [14] and in test [6] was “inactive” in each case. The Potency entry in test [15], in test [8], in [10], in [16], in [17] and in [18] was “inactive” in each case. Besides, the Potency result in test [19], in [20], in test [11] and in [12] was “inactive” in each case. The Potency in test [2] was 61.1 µM (active).
On to `CO[C@@H]1[C@H](OC(=O)NC(=O)CCl)CC[C@]2(CO2)[C@H]1[C@@]1(C)O[C@@H]1CC=C(C)C`, for which the activity change, negative = cytotoxicity was -2.18% [at 19 µM] (inactive) in test [1], 1.12% [at 13.5 µM] (inactive) in test [14], -0.0178% [at 13.5 µM] (inactive) in test [6] and 4.01% [at 13.5 µM] (inactive) in [7]. In test [2], the Potency is 16.7 µM (active). Further, the activity change in test [3] was 0.0131% [at 11.8 µM, stronger effect = higher value] (inactive). The activation was 2.6% [at 11.8 µM] (inactive) in test [13]; 1.99% [at 13.6 µM] (inactive) in [5]; -1.88% [at 13.5 µM] (inactive) in test [15]; -4.56% [at 15.9 µM] (inactive) in [9]; -0.344% [at 15.8 µM] (inactive) in test [16]; -1.17% [at 19 µM] (inactive) in [17]. Moreover, the activation in test [20] is 4.33% [at 19 µM] (inactive); in [11], 1.8% [at 19 µM] (inactive). The activity, negative = inhibition in test [8] is -0.303% [at 12.7 µM] (inactive); in test [10], 56% [at 12.6 µM] (inactive). For the same compound, the activity change, negative = inhibition in test [18] was -7.46% [at 18.9 µM] (inactive); in test [19] it was -3.1% [at 19 µM] (inactive); in test [12], -0.406% [at 18.9 µM] (inactive).
Consider `CC(C)(Cl)Cl`, for which the Potency entry in test [1], in test [2], in test [3], in [13], in test [5] and in test [14] was “inactive” throughout. Further, the Potency entry in test [6], in test [7], in test [15], in [8], in test [9] and in [10] was “inactive” in each case. Further, the Potency result in test [16], in test [17], in test [18], in test [19], in test [20] and in test [11] was “inactive” throughout. In addition, the Potency entry in test [12] is “inactive”.
